Experimental data as given in PubChem BioAssay.

These compounds were tested on Inhibin beta A chain (activin A) (assay: small molecules binding activin A – biochemical, small-molecule microarray, 635 nm fluorescence scan, primary screen (AID 1107;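 also: mouse activin A protein probed at 4.33 µg/mL on printed slides; score merges bound-protein fluorescence near 667 nm with spot signal-to-noise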)). Details: INHBA, higher = more signal.
In the case of CCCCOC(OCCCC)C(O)CSc1ccc2ccccc2c1 (stereo unspecified), the composite z-score is reported as 0.251. CCOC(=O)CCN1C(=O)[C@H]2[C@H]3[C@H](O)[C@H](O)CC(=O)[C@@H]3CC[C@H]2C1=O was tested, and the composite z-score was -0.37. Compound CON=C(C)CCN1CCCc2nc(C)c(C)cc21 has a composite z-score of 0.912. Compound COC(=O)CC=C1c2ccccc2[C@H](OC)[C@H]1C has a composite z-score of 1.05. Compound C=CC[C@@H]1C=C[C@H](ON=C[C@@H](NS(=O)(=O)c2ccc(C)cc2)[C@H](C)C=CCC(=O)OC)[C@@H](CO)O1 has a composite z-score of 1.15. Compound O=C1C=C[C@@H](O)[C@@H]2[C@@H]3C(=O)N(c4cccc(Oc5ccccc5)c4)C(=O)[C@@H]3CC[C@@H]12 has a composite z-score of -0.0914. In the case of C=CC[C@@H]1C=C[C@H](Oc2ccc(C)cc2)[C@@H](COC(=O)NCc2cccc3ccccc23)O1, the composite z-score is reported as 1.03. For O=C1[C@H]2[C@H]3[C@H](O)[C@H](O)CC(=NOCc4ccccc4)[C@@H]3CC[C@H]2C(=O)N1c1cccc(Oc2ccccc2)c1, the composite z-score was -0.202. For CCCC[C@H]1CN2[C@@H](CC[C@@H](C)[C@@H]2c2ccc(Br)cc2)C(=O)O1, the composite z-score was 0.0442. With CCOC(=O)[C@H](Cc1ccccc1)NC(=O)CCC1CC(OC(=O)NCc2cccc3ccccc23)CC2(CCCC(COC(=O)NCc3ccc4c(c3)OCO4)O2)O1 (stereo partly specified) the composite z-score was 0.325. CC(C)(C)N1C(=O)[C@H]2[C@H]3[C@H](O)[C@H](O)CC(=NNC(=O)OCc4ccccc4)[C@@H]3CC[C@H]2C1=O was tested, and the composite z-score was -0.337. COc1ccc(OC[C@@H]2CC3[C@@H](c4ccc(Br)cc4)[C@H](C)CC[C@H]3C(=O)O2)cc1 (stereo partly specified) gave a composite z-score of 0.483. Work on CC(C)=CCCC(C)=CCON=C1C[C@@H](O)[C@@H](O)[C@@H]2[C@@H]3C(=O)N(c4cccc(Oc5ccccc5)c4)C(=O)[C@@H]3CC[C@H]12 yielded a composite z-score of 0.657. In the case of CCN1C(=O)[C@H]2[C@H]3[C@H](O)[C@H](O)CC(=NO[C@H](C)c4cn([C@H](CO)Cc5ccccc5)nn4)[C@@H]3CC[C@H]2C1=O, the composite z-score is reported as -0.802. For C#CCCCON=C1C[C@@H](O)[C@@H](O)[C@@H]2[C@@H]3C(=O)N(C[C@@H]4CCCO4)C(=O)[C@@H]3CC[C@@H]12, the composite z-score was 0.397. COC(=O)CC=C[C@@H](C)[C@@H](C=NOC[C@@H](O)COCc1ccco1)NS(=O)(=O)c1ccc(C)cc1 gave a composite z-score of 1.65. CC(=O)OC[C@H]1O[C@H](CC=NO[C@@H](C)c2cn([C@H](CO)Cc3ccccc3)nn2)C=C[C@@H]1OC(C)=O showed a composite z-score of -0.383. CCc1cc2c(nc1CC)CCN(CCC(C)=NO[C@@H]1O[C@H](COC(C)=O)[C@@H](OC(C)=O)[C@H](OC(C)=O)[C@H]1OC(C)=O)C2 gave a composite z-score of 0.703. In the case of CC(C)(C)N1C(=O)[C@H]2[C@@H]3C(=CC[C@H]2C1=O)C(=O)[C@H]1O[C@H]1[C@H]3O, the composite z-score is reported as 0.555. For CC(C)=NOC(C)CN1CCCCc2nc(C)c(C)cc21 (stereo unspecified), the composite z-score was 1.04. Work on Cc1ccc2[nH]c3nc(CCCn4ccnc4-c4ccccc4)nnc3c2c1 yielded a composite z-score of -0.739. With COc1ccc(COC(=O)NN=C2C[C@@H](O)[C@@H](O)[C@@H]3[C@@H]4C(=O)N([C@@H](C)c5ccccc5)C(=O)[C@@H]4CC[C@H]23)cc1 the composite z-score was 0.541. With COC(=O)CC=C[C@@H](C)[C@@H](C=NOC(C)CN1CCCCc2nc(C)c(C)cc21)NS(=O)(=O)c1ccc(C)cc1 (stereo partly specified) the composite z-score was 1.15. Work on CO[C@@H]1COC(=O)[C@H](CCSC)NC(=O)CC=C[C@@H](C)COC(=O)[C@@H]2CCCN2C(=O)CC=C[C@H]1C yielded a composite z-score of 0.4. In the case of COC(=O)[C@H](C)NC(=O)CC=C[C@@H](C)[C@@H]1C=C[C@H](O)[C@@H](CO)O1, the composite z-score is reported as 0.229. In the case of CO[C@@H](C(C)C)[C@@H](C)C1OC(=O)CC1O (stereo partly specified), the composite z-score is reported as 0.253. COc1ccc(OC[C@@H](CO)OC)cc1 was tested, and the composite z-score was 0.512. COC(=O)[C@H](C)NC(=O)CCC1CC(OC(=O)NCc2ccc3c(c2)OCO3)CC2(CCCC(COC(=O)NCCC(C)C)O2)O1 (stereo partly specified) showed a composite z-score of -2.25. In the case of COc1cccc([C@H]2Oc3ccc(OC)cc3C(=NO[C@@H](C)c3cc(-c4c(C)cc(C)cc4C)no3)[C@@H]2O)c1, the composite z-score is reported as 0.313. CCOC(=O)CCN1C(=O)[C@H]2[C@H]3[C@H](O)[C@H](O)CC(=NNC(=O)OCC)[C@H]3CC[C@H]2C1=O showed a composite z-score of 1.26. Work on O=C1[C@H]2[C@H]3[C@H](O)[C@H](O)CC(=NOC[C@@H](O)COCc4ccco4)[C@@H]3CC[C@H]2C(=O)N1Cc1ccc2c(c1)OCO2 yielded a composite z-score of 0.506. With CC(=O)OC[C@H]1O[C@H](CC=NO[C@@H](C)c2cc(-c3c(C)cc(C)cc3C)no2)C=C[C@@H]1OC(C)=O the composite z-score was 0.363. CCO[C@H](c1cc(OC)cc([N+](=O)[O-])c1OC)[C@H](C)[C@@H](OC)[C@H](C)C=CCC(=O)OC showed a composite z-score of -0.334. Work on COC(=O)[C@H](C)NC(=O)CCC1CC(OC(=O)NCc2ccc3c(c2)OCO3)CC2(CCCC(COC(=O)NCCc3ccc(Cl)cc3)O2)O1 (stereo partly specified) yielded a composite z-score of 0.219. For COc1ccc(COC(=O)NN=C2C[C@@H](O)[C@@H](O)[C@@H]3[C@@H]4C(=O)N(c5cccc(Oc6ccccc6)c5)C(=O)[C@@H]4CC[C@H]23)cc1, the composite z-score was 0.212. In the case of COc1cccc([C@H]2Oc3ccc(OC)cc3C(=NOCC[C@@H]3C=C[C@H](OC(C)=O)[C@@H](COC(C)=O)O3)[C@@H]2O)c1, the composite z-score is reported as 0.842.
